# Measurements reported in PubChem BioAssay AID2417 (National Center for Advancing Translational Sciences (NCATS), 2010).
# The whole screen tested about 140,000 compounds, of which about 4,300 (3.1%) were called active. Not shown: some 21% with an inconclusive outcome. This is one part of a sample in which actives are shown more often than they occur.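 The calls were made as follows: active = readout at or below -70, meaning at least 70% loss of cells showing the perinucleolar compartment, a nuclear body marking cancer cells; inconclusive = readout between -30 and a set limit; inactive = the rest.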
# Test: High Content Assay for Compounds that inhibit the Assembly of the Perinucleolar Compartment;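 also: plate controls were DMSO wells for no effect and camptothecin positive control wells for full effect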
# Settings: PC3M PTB-GFP, PNC prevalence imaging, 16 h; at 10 µM; hits give low values
# Text: High Content Assay for Compounds that inhibit the Assembly of the Perinucleolar Compartment NIH Chemical Genomics Center [NCGC] NIH Molecular Libraries Probe Centers Network [MLPCN] MLPCN Grant: MH082371-01A2 Assay Submitter (PI): Sui Huang, Northwestern University, Feinberg School of Medicine, Cell and Molecular Biology, Chicago, Illinois. The perinucleolar compartment (PNC) is a non-membrane-bound nuclear subdomain that is associated with but structurally distinct from the nucleolus. The PNC is a heritable trait, in which the number of PNCs per cell in daughter cells often mimics that of their mother cells. The PNC is heterogeneous in shape, is stable through interphase, disassembles during mitosis, and reassembles in early G1. The PNC is concentrated with newly synthesized RNA polymerase III (pol III) RNAs (MRP RNA, RNAse P H1 RNA, hY RNAs[hY1, 2, 5], Alu RNA, and SRP [7SL] RNA) and RNA binding proteins (nucleolin, PTB, CUG-BP, KSRP, Raver1, Raver2, and Rod). […] Extensive in vitro studies have shown that the PNC is unique to tumor cells and preferentially forms in tumor cells derived from solid tissues. Examination of cancer cell lines from various origins and malignant capacities has shown that PNC prevalence correlates with the malignancy of tumors and has the potential to be developed as a pan-cancer prognostic marker. […] Although the PNC is associated with a DNA locus and a handful of components have been identified, much remains to be investigated regarding the structure and function of the PNC and its mechanistic link to cancer. We have previously shown that PNC prevalence reduction is a valid strategy to identify compounds that can be used to study the structure and function of the PNC. It is necessary, however, to create a screening platform that is able to test a large number of compounds in an automated fashion. Here we report the development and robustness of an automated whole-cell phenotypic image-based screening assay that is capable of identifying such compounds.
# PNC High Content Imaging Assay Procedure: 1. Cells at a density of 75-90% confluency in T175 flasks were harvested using 7 ml TrypLE Express cell dissociation reagent. After dissociation (5 minutes room temperature incubation) 10 ml of complete media was added to the TrypLE/cell suspension. The liquid was transferred to a 50 ml Conical tube and cells were pelleted at 1000 RPM for 5 min. Supernatant was removed and cells were resuspended to a final density of 150-200 cells/ul in complete media. 2. Cells were plated in 5 ul volume (750-1000 cells/well) into 1536 well Black uclear Aurora Low Base plates and allowed to recover and adhere at 37 C in a humidified 5% CO2 incubator for 4 hours. 3. After 4 hour incubation, compound libraries (23 nl of […] in columns 5-48) were transferred to the plates in duplicate using a 1536 well pintool. Camptothecin positive control (59 uM final) was added to column 2 and 1:3 dilutions of camptothecin was added to column 3. DMSO negative controls were present in columns 1 and 4. 4. After a 16 hour incubation in the 37 C incubator, cells were fixed by the addition of 4 ul of 6% EM grade paraformaldehyde (containing 0.1% triton X 100) directly to the cells. The plates were incubated at room temperature for 20 minutes. The liquid was removed using a 32 channel Kalypsys aspirator and the fixed cells were washed twice with 5 ul PBS followed by a final addition of 5 ul PBS containing 1 ug/ml Hoechst 33342. 5. Fixed plates were sealed and sotred at 4C until imaged. 6. Plates were imaged on an InCell 1000 automated microscope using a 20 x objective, a standard FITC filter set, no camera binning, and an exposure time of ~100-150 msec/well. 7. Data analysis. PNC prevalence was determined using the Multitarget analysis module from InCell Workstation software (V3.5 ) and analysis was run on a quad core workstation using the Incell Developer Toolbox (V1.7). […]
row,SMILES,"activity change (PNC), negative = inhibition"
1,COc1cc(NS(=O)(=O)c2ccc(N/C=C(\C=O)c3nc4cc(Cl)ccc4o3)cc2)nc(OC)n1,-105% (active)
2,COc1ccc(-n2nc3c(c2NC(=O)Cc2cccc(C)c2)CS(=O)C3)cc1 (configuration not stated),1.65% (inactive)
3,COCCCNCCOCCOc1ccc(Cl)cc1Br,40.2% (inactive)
4,N#CC1=C(N)N(c2ccccc2)C2=C(C(=O)CCC2)C1c1ccccc1 (configuration not stated),5.97% (inactive)
5,O=C(NC(=S)N1CCN(Cc2ccccc2)CC1)c1ccccc1,-17% (inactive)
6,O=C(Nc1cccc(S(=O)(=O)N2CCCCC2)c1)c1ccc2c(c1)OCO2,-20.4% (inactive)
7,Cc1ccc(NC(=S)NCc2ccccc2Cl)c(C)c1,22.9% (inactive)
8,COC(=O)c1sccc1NC(=O)c1cc(OC)c(OC)c(OC)c1,81.2% (inactive)
9,FC(F)(F)c1cccc(-c2cc3ccccc3nc2N2CCCC2)c1,-94.9% (active)
10,Cc1ccc(-n2[nH]c(C)c(/C=N/NC(=O)c3cccc([N+](=O)[O-])c3)c2=O)cc1C,3.84% (inactive)
11,CCCCc1cc2c(s1)CCCC/C2=N/O,0.0645% (inactive)
12,O=C(O)CCC(=O)Nc1ccc(N2CCOCC2)cc1,-23.8% (inactive)
13,C=CCn1c(SCc2csc(C)n2)nc2scc(-c3ccc(C)o3)c2c1=O,-99.5% (active)
14,Cc1cc(C)cc(NC(=S)NCc2ccc(F)cc2)c1,35.9% (inactive)
15,Cc1ccc(NC(=S)NC(=O)c2ccc(-c3ccccc3)cc2)c(C)c1,6.22% (inactive)
16,OCCNCCOc1ccc(Cl)c(Cl)c1,32.5% (inactive)
17,COc1ccc(-n2c(C)cc(C(=O)CN3C(=O)NC4(CCc5ccccc54)C3=O)c2C)cc1 (configuration not stated),-15% (inactive)
18,Cc1noc(NS(=O)(=O)c2ccc(N/C=C/C(=O)c3ccccc3)cc2)c1C,34.4% (inactive)
19,O=C(Cc1cc(=O)[nH][nH]1)N/N=C/c1ccccc1[N+](=O)[O-],-21.2% (inactive)
20,COc1ccc(S(=O)(=O)NC(C)C(=O)Nc2cccc([N+](=O)[O-])c2)cc1 (configuration not stated),-19.9% (inactive)
21,CN(c1ccccc1)S(=O)(=O)c1ccc(Cl)c(C(=O)NCCc2c[nH]c3ccccc23)c1,-83.7% (active)

row,SMILES,"activity change (PNC), negative = inhibition"
1,CN(C)/N=C/c1cc(Cl)cc([N+](=O)[O-])c1O,3.04% (inactive)
2,CC(C)CC(COCc1ccc(Cl)cc1)N1CCN(C(=O)c2ccc(C(F)(F)F)cc2)CCC1=O (configuration not stated),49.5% (inactive)
3,O=C(CCCOc1ccccc1)Nc1cccc(C(=O)O)c1,11.1% (inactive)
4,Cc1ccc(/C=N/NC(=O)COc2ccccc2-c2ccccc2)cc1,-125% (active)
5,CCOc1cc(/C=N/NC(=O)OC)ccc1OCCSc1ccc(Cl)cc1,45.6% (inactive)
6,CCOC(=O)CSC1=C(C#N)C(c2ccco2)C(C(=O)OCc2ccccc2)=C(C)N1 (configuration not stated),-21.7% (inactive)
7,CCCOc1ccc(NC(=O)C2OC3OC(C)(C)OC3C3OC(C)(C)OC23)cc1 (configuration not stated),10.2% (inactive)
8,Cc1c(Cl)cccc1NC(=O)Nc1ccc(C(=O)N2CCCC2)cc1,-83.7% (active)
9,COc1ccc(-c2cc3ccc(OCc4nn[nH]n4)cc3oc2=O)cc1,-119% (active)
10,CCCC/S(C)=N/S(=O)(=O)c1ccc(C)cc1 (configuration not stated),24.9% (inactive)
11,O=C(CCCN1C(=O)c2cccc3cccc(c23)C1=O)N1CCN(Cc2ccc3c(c2)OCO3)CC1,-24.4% (inactive)
12,CCOC(=O)C(C)Sc1nc2ccccc2c(=O)n1CC1CCCCC1 (configuration not stated),0.699% (inactive)
13,COC(=O)c1cn(-c2ccccc2)nc1-c1cccnc1,-22.9% (inactive)
14,COc1ccccc1CNC(=O)CN1CCC(n2cnc3cc(F)ccc32)CC1,26.2% (inactive)
15,COc1ccccc1C(=O)N1CC2(C)CC1CC(C)(C)C2 (configuration not stated),-20.8% (inactive)
16,C=CCn1c(SCC(=O)NC23CC4CC(CC(C4)C2)C3)nc(O)cc1=O,-100% (active)
17,O=C(Cc1ccc(S(=O)(=O)N2CCOCC2)s1)NCCC(c1ccccc1)c1ccccc1,44.4% (inactive)
18,COc1ccc(C(=O)CN(C(=O)c2ccc(Cl)cc2)N2C(=O)c3ccccc3C2=O)cc1,-9.88% (inactive)
19,Cn1nccc1CNC(=O)c1ccnn1C,23.5% (inactive)
20,Cc1ccc(S(=O)(=O)N(CC(=O)Nc2cccc([N+](=O)[O-])c2)Cc2ccc(Cl)cc2)cc1,34.5% (inactive)
21,CCOC(=O)C1CCN(C(=O)/C=C/c2cc(OC)c(OC)c(OC)c2)CC1,5.16% (inactive)

row,SMILES,"activity change (PNC), negative = inhibition"
1,CCC(=O)Nc1c(C)n[nH]c1C,0.725% (inactive)
2,Cc1cc(C)cc(OCC(=O)NNC(=O)CCN2C(=O)c3ccccc3C2=O)c1,31.4% (inactive)
3,CNc1nc(SC)nc(N(C#N)CC(=O)OC)n1,-100% (active)
4,Cc1ccc(-c2nc(CS(=O)CC(=O)N3CCN(c4ncccn4)CC3)c(C)o2)cc1 (configuration not stated),11.5% (inactive)
5,COc1cc(OC)cc(-c2nc3ccccc3c(=O)n2NC(=O)c2cccnc2Cl)c1,-30% (inactive)
6,COc1ccc(Nc2ncc(C(=O)N3CCN(c4ccccc4OC)CC3)c3ccccc23)cc1,37.3% (inactive)
7,Cc1cccc(NC(=O)CN2C(=O)CNC2=O)c1,48.7% (inactive)
8,Cc1c(NC(=O)Nc2ccccc2Cl)sc(=S)n1C,-119% (active)
9,COc1cc2c(cc1OC)C(=O)NCC(C)(C)O2,47.7% (inactive)
10,COc1ccc(NC(C(=O)Nc2cccc(C(C)=O)c2)c2ccccc2)cc1 (configuration not stated),18.3% (inactive)
11,Cc1nc2ccccc2c(=O)n1CCCn1ccnc1,-81.9% (active)
12,CC(C)C1C2=C(CC(C)(C)CC2=O)ON1c1ccccc1 (configuration not stated),-90.5% (active)
13,COc1cccc(/C=N\NC(=O)C2=NNC(=O)C2C)c1O (configuration not stated),-8.21% (inactive)
14,CC(=O)N1c2ccccc2N(Cc2ccc([N+](=O)[O-])cc2)C(=O)C1(C)C,13.5% (inactive)
15,Cc1ccc(S(=O)(=O)N2CCC(C(=O)N[C@@H](C)C(=O)NCc3ccco3)CC2)cc1,61.1% (inactive)
16,COc1ccc2nc(NC(=O)[C@@H]3CCCN3C(=O)c3cccs3)sc2c1,34.3% (inactive)
17,Cn1cc(C(=O)NCc2ccccc2F)cn1,-25.6% (inactive)
18,C=C(C)C1CC=C(C)/C(=N\NC(=O)CNc2ccccc2OC)C1 (configuration not stated),-81.8% (active)
19,O=C(NCc1cccnc1)c1cn(-c2ccccc2)nc1-c1cccs1,-139% (active)
20,COCCCN(C(=S)Nc1c(C)cc(C)cc1C)C(C)c1ccncc1 (configuration not stated),-82.2% (active)
